D1 agonist = agonists of human D1 dopamine receptor. P21728. HEK293 T-REx D1 cells, calcium flux, agonist mode. activation, % at 2 µM. 360,000 compounds, 1% hits. AID 504660; in the data active = activation above about 30%
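Tetracycline-induced HEK293 TREx D1 cells, force-coupled to calcium signalling, were dye-loaded with a no-wash calcium kit. Compound was pin-added after a 10 s baseline. Fluorescence was read kinetically at 1 cycle/s for 180 s, with calcium rises flagged as agonism.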
D1 potentiator = enhances dopamine response at the human D1 receptor. potentiation, % at 10 µM. HEK293 TREx D1 cells, calcium flux, dopamine EC20 potentiation. 360,000 compounds, 0.036% hits; in the data active = potentiation above about 30%
DRD3 antagonist = antagonists of human D3 dopamine receptor; D3R cells, DiscoveRx beta-arrestin luminescence, antagonist mode; active compounds read low; max response, negative = inhibition, %; 360,000 compounds, 2.5% hits; AID 652054; in the data active = max response below about -50%; inconclusive = no clear call, values can overlap the other calls
Target sequence (P35462 whole entry, looked up): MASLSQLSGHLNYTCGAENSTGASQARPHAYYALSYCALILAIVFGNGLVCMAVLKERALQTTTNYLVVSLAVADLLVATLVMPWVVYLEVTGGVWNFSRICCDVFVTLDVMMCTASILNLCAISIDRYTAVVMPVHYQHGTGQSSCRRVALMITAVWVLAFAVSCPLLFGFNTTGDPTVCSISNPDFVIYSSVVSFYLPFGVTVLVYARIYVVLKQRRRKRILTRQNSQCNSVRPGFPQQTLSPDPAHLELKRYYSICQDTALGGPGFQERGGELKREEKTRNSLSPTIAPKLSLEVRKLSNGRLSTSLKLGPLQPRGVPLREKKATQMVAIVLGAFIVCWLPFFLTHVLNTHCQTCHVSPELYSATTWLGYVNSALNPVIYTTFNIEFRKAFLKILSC
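Cells plated overnight at 1500 cells/well, then exposed to library compounds with dopamine controls for 90 minutes at 37 degrees C. DiscoveRx reagent added for 30–60 minutes at room temperature; luminescence read, quantitative HTS format.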
D1 antag = antagonists of human D1 dopamine receptor | P21728 | 360,000 compounds, 3.2% hits | activity change, negative = inhibition, % at 10 µM | HEK293 TREx D1 cells, calcium flux, dopamine EC80; active compounds read low; in the data active = activity change below about -30%
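HEK293 T-REx cells expressing inducible, force-coupled D1 receptor; no-wash Ca dye, 30–90 min RT. Cmpd → 180 s read at 1 Hz → EC80 DA → 180 s read.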
D3 ag = activates the human D3 dopamine receptor; 410,000 compounds, 0.58% hits; D3R DiscoveRx beta-arrestin cells, luminescence, 90 min; max activation, %; AID 652048; P35462; in the data active = max activation above about 30%
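Cells at 1500/well, incubated overnight, then treated with pinned compounds (dopamine as control) for 90 min at 37 degrees C. DiscoveRx reagent added for 30 - 60 minutes at room temperature; luminescence read.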
Numbers stand for hits. This is a sample that favours compounds with a hit; in the whole collection about 6.1% have one here.

What do the screens show for `N#CCN=C(c1ccccc1)c1ccccc1`?
D1 agonist: inactive; D1 potentiator: inactive; DRD3 antagonist: inactive; D1 antag: -47.3; D3 ag: inactive

How did CCOc1ccccc1NS(=O)(=O)c1cc2[nH]c(=O)c(=O)[nH]c2cc1C do in these assays?
D1 agonist: inactive; D1 potentiator: inactive; D1 antag: inactive; D3 ag: inactive

How did CC1=C(C(=O)Nc2ccccc2)C(CC(C)C)n2nc(SCc3ccccc3C)nc2N1 (centres undefined) do in these assays?
D1 agonist: inactive; D1 potentiator: inactive; D1 antag: inactive; D3 ag: inactive

What do the screens show for `O=C(c1ccco1)N1CCN(CCCCN2C(=O)c3ccccc3C2=O)CC1`?
D1 agonist: inactive; D1 potentiator: inactive; DRD3 antagonist: inactive; D1 antag: inactive; D3 ag: 57.1

Results for COc1ccc(C)cc1NC(=O)CN1CCN(c2ccccc2F)CC1 ?
D1 agonist: inactive; D1 potentiator: inactive; DRD3 antagonist: -69.5; D1 antag: inactive; D3 ag: inactive

Results for Clc1cc(Br)ccc1OCCOCCN1CCCC1 ?
D1 agonist: inactive; D1 potentiator: inactive; DRD3 antagonist: -81; D1 antag: inactive; D3 ag: inactive

How did CN(CC(=O)Nc1ccc(Cl)c(C(F)(F)F)c1)C(=O)COC(=O)C1CC2CCCC(C1)C2=O (centres undefined) do in these assays?
DRD3 antagonist: inactive; D3 ag: inactive

Results for CC(Sc1cn(CCNC(=O)c2ccccc2F)c2ccccc12)c1ccccc1 (centres undefined) ?
D1 agonist: inactive; D1 potentiator: inactive; D1 antag: inactive; D3 ag: inactive

Results for O=C(CNC1CCCC1)Nc1ccc(S(=O)(=O)N2CCCCC2)cc1 ?
D1 agonist: inactive; D1 potentiator: inactive; DRD3 antagonist: inactive; D1 antag: inactive; D3 ag: inactive

How did CC(C)CN(CC(C)C)C(=O)COc1ccccc1C(N)=O do in these assays?
D1 agonist: inactive; D1 potentiator: inactive; DRD3 antagonist: inactive; D1 antag: -35; D3 ag: inactive

How did CC(=O)c1ccc(NC(=O)COc2ccccc2C(=O)Nc2ccccc2)cc1 do in these assays?
D1 agonist: inactive; D1 potentiator: inactive; DRD3 antagonist: inactive; D1 antag: -61; D3 ag: inactive

Results for COC(=O)c1c(-c2cccs2)csc1NC(=O)c1cc(OC)c(OC)c(OC)c1 ?
D1 agonist: inactive; D1 potentiator: inactive; D1 antag: -66; D3 ag: 36

What do the screens show for `OC(COc1ccc(OCc2ccccc2)cc1)CN1CCCCC1` (centres undefined)?
D1 agonist: inactive; D1 potentiator: inactive; DRD3 antagonist: inactive; D1 antag: inactive; D3 ag: inactive

Results for CN1C(=O)Cc2cc([S+](=O)([O-])N3CCN([S+](=O)([O-])c4c(F)cccc4F)CC3)ccc21 ?
D1 agonist: inactive; D1 potentiator: inactive; D1 antag: inactive

How did Cc1[nH]c2ccccc2c1/C=C/c1nc2ccccc2c(=O)n1CCO do in these assays?
D1 agonist: inactive; D1 potentiator: inactive; DRD3 antagonist: inactive; D1 antag: inactive; D3 ag: inactive

What do the screens show for `Cc1cccc(C(=O)N2CCN(Cc3ccc4c(c3)OCO4)CC2)c1`?
D1 agonist: inactive; D1 potentiator: inactive; DRD3 antagonist: -80; D1 antag: inactive; D3 ag: inactive

What do the screens show for `CC(=O)c1cccc(NC(=O)N2CCC(C(=O)c3ccc(F)cc3)CC2)c1`?
D1 agonist: inactive; D1 potentiator: inactive; DRD3 antagonist: inactive; D1 antag: inactive; D3 ag: inactive

Results for C#CCOCCOCCOCCNc1nc(N2CCN(C(=O)CCCCCCCCCCNC(=O)[C@H](CCCCN)n3cc(C[C@@H](C)CC)nn3)CC2)nc(N2CCN(C(=O)CCCCCCCCCCNC(=O)[C@@H]([C@H](C)O)n3cc(C)nn3)CC2)n1 ?
D1 agonist: inactive; D1 potentiator: inactive; DRD3 antagonist: -59; D1 antag: inactive; D3 ag: inactive

What do the screens show for `COc1ccccc1NC(=O)CSc1nc2ccccc2c(=O)n1C`?
D1 agonist: inactive; D1 potentiator: 41; DRD3 antagonist: inactive; D1 antag: -34; D3 ag: inactive

Results for Cc1ccc(-n2ncc3c(NNC(=O)c4ccccc4C)ncnc32)cc1 ?
D1 agonist: inactive; D1 potentiator: inactive; D1 antag: -35.9; D3 ag: inactive

Screening results (PubChem)
